# The whole screen tested about 69,000 compounds, of which about 1,000 (1.4%) showed an effect of 50% or more. This excerpt belongs to a sample that is enriched for strong results.
# Test system: Leishmania donovani
# Experiment: Leishmania intramacrophage assay
# Type: functional, organism-based
# Design: scale not given: in the data most compounds retested in dose-response had high values
compound,measurement,setting,value
CCN1C[C@H]2[C@@H](C1)N(S(=O)(=O)c1cccnc1)CC[C@H]2OC.O=C(O)C(F)(F)F.O=C(O)C(F)(F)F,Percent Effect,"30 µM, 30.03 µM",-25.11%
Cl.Cl.Fc1ccc2c(c1)C1(CCNCC1)CC2NC1CC1 (stereo not drawn),Percent Effect,"30.3 µM, […]",27.52%
Cc1noc(C)c1CN1CC[C@H]2C[C@@H](c3nccs3)O[C@@H]2C1,Percent Effect,"30 µM, 30.03 µM",15.1%
COc1ccnc(N2C[C@@H]3CC[C@H](C2)N(CC2CC2)C3)n1,Percent Effect,"30.3 µM, […]",37.63%
Cc1ccc(C(=O)N2C[C@H](N3CCOCC3)[C@@H]3OCCC[C@@H]32)cn1.O=C(O)C(F)(F)F.O=C(O)C(F)(F)F,Percent Effect,"30.3 µM, […]",2.104%
Cn1nc(CN2CCCCC(N)C2)c2c(Cl)cccc21 (stereo not drawn),Percent Effect,"30.3 µM, […]",74.89%
Cc1cc(CC(C)NC2CCN(CC(C)C)CC2)[nH]n1 (stereo not drawn),Percent Effect,"30.3 µM, […]",19.46%
Cc1cc(N2CCC(NC(C)Cc3ccsc3)CC2)nc(C)n1 (stereo not drawn),Percent Effect,"30.3 µM, […]",70.01%
Cc1cc(N2CCC(NC(C)Cc3ccsc3)CC2)nc(N)n1 (stereo not drawn),Percent Effect,"30.3 µM, […]",71.35%
Cc1cccc(C)c1NC(=O)CNC(C)Cc1ccsc1 (stereo not drawn),Percent Effect,"30.3 µM, […]",11.71%
Cc1cc(CC(C)NC2CCSCC2)[nH]n1 (stereo not drawn),Percent Effect,"30.3 µM, […]",3.441%
CCS(=O)(=O)NC[C@]12COC[C@H]1CN(Cc1cccnc1OC)C2.O=C(O)C(F)(F)F.O=C(O)C(F)(F)F,Percent Effect,"30.3 µM, […]",-3.146%
CC(C)N(C)Cc1cncc2c1CCN(Cc1cccs1)C2.Cl.Cl.Cl,Percent Effect,"30.3 µM, […]",7.349%
O=C(O)C(F)(F)F.O=C(O)C(F)(F)F.c1cncc(OC[C@@]23CCO[C@@H]2CCN(Cc2cccs2)C3)c1,Percent Effect,"30.3 µM, […]",13.49%
O=C(O)C(F)(F)F.O=C1Nc2ccccc2C12CCN(Cc1nccs1)CC2,Percent Effect,"30.3 µM, […]",18.81%
Cc1ccc(CN2CCO[C@H]3[C@@H](OCc4cccnc4)CC[C@@H]32)o1.O=C(O)C(F)(F)F.O=C(O)C(F)(F)F,Percent Effect,"30.3 µM, […]",19.54%
COc1cccc(Cn2cc(C3=CCN(CCO)CC3)cn2)c1,Percent Effect,"30.3 µM, […]",22.79%
COc1ccc(-n2nnnc2C2(NCc3ccco3)CCCCC2)cc1,Percent Effect,"30.3 µM, […]",-17.59%
OCCN1CCC(F)(F)C2(CCN(c3cccnc3)C2)C1 (stereo not drawn),Percent Effect,"30.3 µM, […]",51.95%
FC1(F)CCNCC12CCN(c1cccnc1)C2.O=C(O)C(F)(F)F.O=C(O)C(F)(F)F (stereo not drawn),Percent Effect,"30.3 µM, […]",9.392%
Cc1ccc(N2CCC3(CN(CCO)CCC3(F)F)C2)nn1.O=C(O)C(F)(F)F (stereo not drawn),Percent Effect,"30.3 µM, […]",39.18%
COCCN1C[C@@H]2CN(Cc3cccc(C)n3)C[C@@H]2C1=O.O=C(O)C(F)(F)F,Percent Effect,"30 µM, 30.03 µM",25.64%
CC(C)CN1CCC2(COCc3cnc(-c4ccccc4)nc32)C1.O=C(O)C(F)(F)F (stereo not drawn),Percent Effect,"30.3 µM, […]",36%
Cl.Cl.O=c1[nH]c2ncccc2n1C1CCNCC1,Percent Effect,"30.3 µM, […]",13.74%
COc1ccccc1CCN(C)Cc1nc(N)nc(N(C)C)n1,Percent Effect,"30.3 µM, […]",17.72%
Cc1ccc(CN2C[C@@H]3[C@@H](C2)OCC(=O)N3Cc2ccncc2)s1.O=C(O)C(F)(F)F.O=C(O)C(F)(F)F,Percent Effect,"30.3 µM, […]",15.08%
O=C(O)C(F)(F)F.O=C(O)C(F)(F)F.O=C1[C@H]2CN(Cc3ccncc3)C[C@H]2CN1c1ccsc1,Percent Effect,"30.3 µM, […]",21.46%
Cn1ncc2c(N3CCCN4CCC[C@H]4C3)nc(C(C)(C)C)nc21,Percent Effect,"30.3 µM, […]",-35.36%
CCCc1nc(N2CCCC3(CCNC3)C2)c2cnn(C)c2n1 (stereo not drawn),Percent Effect,"30.3 µM, […]",-7.107%
Cn1ncc2c(N3CCCC4(CCNC4)C3)nc(C(C)(C)C)nc21 (stereo not drawn),Percent Effect,"30.3 µM, […]",88.19%
O=C(N1CCCO1)[C@@]12CCO[C@@H]1CCN(Cc1cccnc1)C2.O=C(O)C(F)(F)F.O=C(O)C(F)(F)F,Percent Effect,"30.3 µM, […]",13.9%
CCO[C@H]1CN(CC2CC2)[C@@H]2CCCO[C@H]12.O=C(O)C(F)(F)F,Percent Effect,"30.3 µM, […]",13.63%
Cc1ncsc1CN1C[C@@H]2CCCO[C@@H]2[C@H](Nc2ccccn2)C1.O=C(O)C(F)(F)F.O=C(O)C(F)(F)F,Percent Effect,"30.3 µM, […]",-3.269%
COc1cc2nc(NCc3ccc(C)nc3)nc(N)c2cc1OC,Percent Effect,"30.3 µM, […]",62.6%
COc1cc(CNCC(O)c2ccccc2F)cc2c1OCO2 (stereo not drawn),Percent Effect,30 µM,34.29%
Cc1ccc(C(=O)N2C[C@H]3CNC[C@H]3C2)cn1,Percent Effect,"30.3 µM, […]",-11.07%
Cc1nc(CN2C[C@@H]3CN(C(=O)c4ccncc4)C[C@@H]3C2)cs1,Percent Effect,"30.3 µM, […]",-18.13%
Cc1ccc(C(=O)N2C[C@H]3CN(Cc4csc(C)n4)C[C@H]3C2)cn1,Percent Effect,"30.3 µM, […]",58.41%
O=C(NC[C@]12COC[C@H]1CN(Cc1cccnc1)C2)c1ccno1.O=C(O)C(F)(F)F.O=C(O)C(F)(F)F,Percent Effect,"30 µM, 30.03 µM",19.24%
Cc1ccccc1-n1nc(C)c(CN(C)C(C)Cc2ccccn2)c1C.O=C(O)CC(O)(CC(=O)O)C(=O)O (stereo not drawn),Percent Effect,"30.3 µM, […]",17.55%
CC(C)(C)c1cn(C[C@H]2CC3CCN2C[C@@H]3C(=O)N2CCOCC2)nn1 (stereo partly drawn),Percent Effect,"30.3 µM, […]",-15.57%
COCc1cn(C[C@H]2C[C@@H]3CCN2C[C@@H]3C(=O)N2CCOCC2)nn1,Percent Effect,"30.3 µM, […]",-19.8%
CC(C)(O)c1cn(C[C@H]2C[C@@H]3CCN2C[C@@H]3C(=O)N2CCOCC2)nn1,Percent Effect,"30.3 µM, […]",75.59%
CN(C)CCN1CCN(Cc2cccs2)Cc2cccnc21.O=C(O)C(F)(F)F.O=C(O)C(F)(F)F.O=C(O)C(F)(F)F,Percent Effect,"30.3 µM, […]",-2.293%
CN(C)[C@@H]1CN(C(=O)Cc2cccs2)[C@@H]2CCCO[C@H]12.O=C(O)C(F)(F)F,Percent Effect,"30.3 µM, […]",-12.28%
CN(CC1Cc2ccccc2CN1C)C(=O)Cc1cccs1 (stereo not drawn),Percent Effect,"30.3 µM, […]",58.51%
Cc1noc(C)c1CN1C[C@H]2CN(Cc3cccc(F)c3)C[C@H]2C1.O=C(O)C(F)(F)F.O=C(O)C(F)(F)F,Percent Effect,"30.3 µM, […]",50.84%
CN1C[C@H](NC(=O)c2cscn2)[C@@H]2OCCC[C@@H]21.O=C(O)C(F)(F)F,Percent Effect,"30.3 µM, […]",54.94%
O=C(O)C(F)(F)F.O=C(O)C(F)(F)F.O=C(O)C(F)(F)F.c1ccc(CO[C@@H]2CN(Cc3cccnc3)[C@@H]3COC[C@@H]32)nc1,Percent Effect,"30.3 µM, […]",-0.4082%
Fc1cccnc1O[C@H]1CN(Cc2ccoc2)[C@@H]2CCCO[C@H]12.O=C(O)C(F)(F)F.O=C(O)C(F)(F)F,Percent Effect,"30.3 µM, […]",9.385%
O=C(O)C(F)(F)F.O=C(O)C(F)(F)F.O=C(O)C(F)(F)F.c1cncc(CN2CCO[C@H]3[C@H](OCCN4CCCC4)CC[C@@H]32)c1,Percent Effect,"30.3 µM, […]",-1.777%
O=C(C[C@@H]1COC[C@H]2CN(CC3CC3)C[C@@H]12)NCc1cccnc1.O=C(O)C(F)(F)F.O=C(O)C(F)(F)F,Percent Effect,"30.3 µM, […]",54.71%
O=C(O)C(F)(F)F.c1cncc(N2CCO[C@H]3CN(CC4CCOC4)C[C@H]32)c1 (stereo partly drawn),Percent Effect,"30.3 µM, […]",31.71%
O=C(O)C(F)(F)F.O=C(O)C(F)(F)F.c1cncc(CN2CC[C@H]3O[C@@H](COCC4CC4)CC[C@H]32)c1,Percent Effect,"30 µM, 30.03 µM",39.71%
Cl.NC(Cc1nc(-c2ccccc2)no1)c1ccccc1 (stereo not drawn),Percent Effect,"30.3 µM, […]",-5.876%
NCC1[C@H]2CN(Cc3cccc(Cl)c3)C[C@@H]12 (stereo partly drawn),Percent Effect,"30.3 µM, […]",88.17%
COCC(=O)N1CCC2(CCN(Cc3cccnc3)C2)CC1.O=C(O)C(F)(F)F.O=C(O)C(F)(F)F,Percent Effect,"30.3 µM, […]",22.03%
c1ccc(CN2C[C@@H]3OCCN(c4cccnc4)[C@@H]3C2)nc1,Percent Effect,"30.3 µM, […]",55.81%
CC[C@H](C)[C@@H](CO)NC(C)Cc1ccccc1F (stereo partly drawn),Percent Effect,"30.3 µM, […]",2.411%
CC(=O)Nc1cccc(-c2ccccc2CCN)c1,Percent Effect,"30.3 µM, […]",-35.33%
Fc1cnc(N2CCN3C[C@H](Oc4cncnc4)C[C@H]3C2)nc1.O=C(O)C(F)(F)F.O=C(O)C(F)(F)F,Percent Effect,"30.3 µM, […]",16.13%
Cl.Cl.c1cncc(COC[C@@H]2CCC[C@@]23CNCCO3)c1,Percent Effect,"30.3 µM, […]",73.99%
CCOc1ccc(C2SCC(=O)Nc3c2c(=O)[nH]n3C(C)C)cc1 (stereo not drawn),Percent Effect,"30.3 µM, […]",-0.8562%
Cc1oncc1C(=O)N1CC[C@H]2[C@H](C[C@@H](CN3CCCC3)N2C)C1.O=C(O)C(F)(F)F.O=C(O)C(F)(F)F,Percent Effect,"30.3 µM, […]",25.5%
CCOC(=O)N1CCC(NC(C)Cc2cc(C)n[nH]2)CC1 (stereo not drawn),Percent Effect,"30.3 µM, […]",11.64%
O=C(C[C@@H]1COC[C@H]2CN(Cc3cccnc3)C[C@@H]12)NCC1CC1.O=C(O)C(F)(F)F.O=C(O)C(F)(F)F,Percent Effect,"30.3 µM, […]",18.63%
Cc1noc(C)c1CN1CCCC2(CCN(C(=O)NC3CC3)C2)C1.O=C(O)C(F)(F)F (stereo not drawn),Percent Effect,"30 µM, 30.03 µM",17.52%
CC(C)CN1CCC2(CC1)C(=O)Nc1ccc(C(=O)NC(C)C)cc12.O=C(O)C(F)(F)F,Percent Effect,"30.3 µM, […]",-1.007%
COCC1CN(c2ccc(C#N)c(Cl)c2)CCO1 (stereo not drawn),Percent Effect,"30.3 µM, […]",27.15%
C[C@H]1C[C@H]2CN(Cc3ccccn3)CC[C@@H]2O1.O=C(O)C(F)(F)F.O=C(O)C(F)(F)F,Percent Effect,"30.3 µM, […]",19.92%
Cc1cc(CN2C[C@@H]3COC[C@]3(CNC(=O)c3ccno3)C2)no1,Percent Effect,"30 µM, 30.03 µM",11.65%
Cc1nnc([C@H]2C[C@@H]3CCN(Cc4cc(C)on4)C[C@H]3O2)[nH]1,Percent Effect,"30.3 µM, […]",19.71%
O=C(c1ccc2c(c1)OCO2)N1CCC(C(=O)O)(c2ccccc2)CC1,Percent Effect,"30.3 µM, […]",0.8951%
c1ccc(N2CCCC3(CCN(Cc4nccs4)C3)C2)nc1 (stereo not drawn),Percent Effect,"30 µM, 30.03 µM",40.77%
Cc1cccc(-c2ncc(CNC(C)Cc3ncccc3C)cn2)c1 (stereo not drawn),Percent Effect,"30.3 µM, […]",-19.51%
O=C(O)C(F)(F)F.O=C(O)C(F)(F)F.c1cncc(CO[C@H]2CN(Cc3ccco3)[C@@H]3COC[C@H]23)c1,Percent Effect,"30.3 µM, […]",63.54%
CNC(=O)CN1CCC12CCN(C(=O)Cc1ccccc1)C2.O=C(O)C(F)(F)F (stereo not drawn),Percent Effect,"30.3 µM, […]",9.106%
CCCn1nc(C)c(-c2cncn2CC2(N(C)C)CCC(C)CC2)c1C (stereo not drawn),Percent Effect,"30.3 µM, […]",1.091%
N#Cc1ccc(NC2CCN(c3ncccn3)CC2)cc1Cl,Percent Effect,"30.3 µM, […]",-22.27%
COCCN1C[C@@H]2OCCN(c3ccnc(N(C)C)n3)[C@@H]2C1,Percent Effect,"30.3 µM, […]",23.22%
COc1ccccc1CC(=O)N1C[C@H]2CC[C@@H]1CN(Cc1cscn1)C2,Percent Effect,"30.3 µM, […]",-17.19%
CN1[C@H]2CC[C@@H]1CN(c1cc(Sc3cccs3)nc(N)n1)CC2,Percent Effect,"30.3 µM, […]",2.015%
CC(Cc1cccc(F)c1)NCc1cnc(N2CCN(C)CC2)nc1 (stereo not drawn),Percent Effect,"30.3 µM, […]",97.99%
